# From article PMC7862700, “An all-to-all approach to the identification of sequence-specific readers for epigenetic DNA modifications on cytosine”
# Key:
# Test in all cases: DAPPL (digital affinity profiling via proximity ligation, sequencing); 10 mM Tris-HCl pH 7.5, 50 mM NaCl, 1 mM DTT, 4% glycerol, room temperature, 30 min; GST-TFs on glutathione beads, 16-mer random dsDNA library, 0.1% formaldehyde crosslink after washing; high values mean tight binding
# Conditions in all cases: protein: recombinant; tags: N-terminal GST; dsDNA, one strand shown
# ELK4 = biological target: T1, ELK4 (Homo sapiens, UniProt P28324-2 1-405)
# T1 sequence: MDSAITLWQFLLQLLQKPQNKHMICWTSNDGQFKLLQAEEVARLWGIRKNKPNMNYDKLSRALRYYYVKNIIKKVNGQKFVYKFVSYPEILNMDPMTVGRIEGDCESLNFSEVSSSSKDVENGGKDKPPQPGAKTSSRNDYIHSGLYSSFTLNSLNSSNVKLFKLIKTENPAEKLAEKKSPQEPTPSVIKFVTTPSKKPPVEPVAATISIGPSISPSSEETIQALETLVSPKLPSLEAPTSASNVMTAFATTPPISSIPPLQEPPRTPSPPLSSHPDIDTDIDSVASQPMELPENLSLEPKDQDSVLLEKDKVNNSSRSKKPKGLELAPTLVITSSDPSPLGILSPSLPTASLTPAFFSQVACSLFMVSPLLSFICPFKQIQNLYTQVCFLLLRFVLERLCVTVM
# Procedure, shortened: (§1)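 After expression in yeast as GST fusions, human transcription factors were bound to glutathione beads, DNA-barcoded and mixed with a tag-only sample. The pools were incubated with 200 nmole of a 16-mer random double-stranded DNA library in Tris/NaCl/DTT/glycerol buffer (30 min, room temperature), washed and crosslinked with 0.1% formaldehyde. Proximity ligation with BsaI/T4 ligase ran for 1 h at 37 °C, before PCR amplification and sequencing on an Illumina NextSeq500. Binding signal is a hexamer's read frequency for a factor divided by its frequency for the tag-only sample.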
# ELF3 = biological target: T2, ELF3 (Homo sapiens, UniProt P78545 1-371)
# T2 sequence: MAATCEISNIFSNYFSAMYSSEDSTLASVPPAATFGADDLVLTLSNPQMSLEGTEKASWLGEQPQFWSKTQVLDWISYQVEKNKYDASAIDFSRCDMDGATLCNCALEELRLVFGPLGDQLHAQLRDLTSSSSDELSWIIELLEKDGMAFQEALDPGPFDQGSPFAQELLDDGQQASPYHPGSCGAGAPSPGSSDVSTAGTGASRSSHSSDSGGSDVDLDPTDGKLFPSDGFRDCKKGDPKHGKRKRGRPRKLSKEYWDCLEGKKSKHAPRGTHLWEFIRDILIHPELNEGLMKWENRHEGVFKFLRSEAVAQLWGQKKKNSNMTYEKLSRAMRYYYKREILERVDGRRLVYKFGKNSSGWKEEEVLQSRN
# Procedure, shortened: as §1
# ETV1 = ETV1 (Homo sapiens, UniProt P50549 1-477)
# ETV1, sequence (P50549 whole entry): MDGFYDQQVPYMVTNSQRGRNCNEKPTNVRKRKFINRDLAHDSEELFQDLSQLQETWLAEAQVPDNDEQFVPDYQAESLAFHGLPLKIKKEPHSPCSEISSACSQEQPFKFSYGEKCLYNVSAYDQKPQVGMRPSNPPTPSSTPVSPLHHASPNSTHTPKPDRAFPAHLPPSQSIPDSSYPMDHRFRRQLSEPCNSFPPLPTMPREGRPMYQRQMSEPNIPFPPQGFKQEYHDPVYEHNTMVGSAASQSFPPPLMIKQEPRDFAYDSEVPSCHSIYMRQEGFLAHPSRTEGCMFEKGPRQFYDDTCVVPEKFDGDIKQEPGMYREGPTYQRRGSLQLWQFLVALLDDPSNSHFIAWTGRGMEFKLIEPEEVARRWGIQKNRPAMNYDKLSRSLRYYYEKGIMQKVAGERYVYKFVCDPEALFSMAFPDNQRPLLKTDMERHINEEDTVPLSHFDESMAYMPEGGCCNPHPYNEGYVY
# Procedure, shortened: as §1
# ERF = biological target: T3, ERF (Homo sapiens, UniProt P50548 1-548)
# T3 sequence: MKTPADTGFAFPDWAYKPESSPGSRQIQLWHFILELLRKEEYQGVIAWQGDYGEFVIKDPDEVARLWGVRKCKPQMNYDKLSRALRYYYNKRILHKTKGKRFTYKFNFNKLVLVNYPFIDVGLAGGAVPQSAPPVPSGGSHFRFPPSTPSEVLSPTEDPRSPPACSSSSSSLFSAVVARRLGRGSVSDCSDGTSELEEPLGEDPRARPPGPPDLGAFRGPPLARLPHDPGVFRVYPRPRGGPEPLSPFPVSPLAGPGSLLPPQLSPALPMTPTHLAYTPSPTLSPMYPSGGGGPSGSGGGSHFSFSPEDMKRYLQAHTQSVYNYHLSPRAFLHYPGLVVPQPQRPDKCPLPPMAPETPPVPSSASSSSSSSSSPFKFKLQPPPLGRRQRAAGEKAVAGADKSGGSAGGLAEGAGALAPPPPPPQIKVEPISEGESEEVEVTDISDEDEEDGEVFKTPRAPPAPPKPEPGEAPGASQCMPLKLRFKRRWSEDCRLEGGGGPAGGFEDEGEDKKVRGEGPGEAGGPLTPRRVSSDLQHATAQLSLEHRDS
# Procedure, shortened: as §1
# ETV3L = biological target: T4, ETV3L (Homo sapiens, UniProt Q6ZN32 1-361)
# T4 sequence: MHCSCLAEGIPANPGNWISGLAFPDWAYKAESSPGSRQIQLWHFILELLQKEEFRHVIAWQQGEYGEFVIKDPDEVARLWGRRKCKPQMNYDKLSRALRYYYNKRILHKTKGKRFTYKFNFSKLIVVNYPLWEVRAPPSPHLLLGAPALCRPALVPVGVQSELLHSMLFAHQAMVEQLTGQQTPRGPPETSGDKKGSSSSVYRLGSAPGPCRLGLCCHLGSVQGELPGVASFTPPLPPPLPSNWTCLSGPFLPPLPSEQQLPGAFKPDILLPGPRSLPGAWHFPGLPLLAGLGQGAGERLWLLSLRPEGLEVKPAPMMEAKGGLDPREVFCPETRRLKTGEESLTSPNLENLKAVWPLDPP
# Procedure, shortened: as §1
# ETS2 = biological target: T5, ETS2 (Homo sapiens, UniProt P15036 1-469)
# T5 sequence: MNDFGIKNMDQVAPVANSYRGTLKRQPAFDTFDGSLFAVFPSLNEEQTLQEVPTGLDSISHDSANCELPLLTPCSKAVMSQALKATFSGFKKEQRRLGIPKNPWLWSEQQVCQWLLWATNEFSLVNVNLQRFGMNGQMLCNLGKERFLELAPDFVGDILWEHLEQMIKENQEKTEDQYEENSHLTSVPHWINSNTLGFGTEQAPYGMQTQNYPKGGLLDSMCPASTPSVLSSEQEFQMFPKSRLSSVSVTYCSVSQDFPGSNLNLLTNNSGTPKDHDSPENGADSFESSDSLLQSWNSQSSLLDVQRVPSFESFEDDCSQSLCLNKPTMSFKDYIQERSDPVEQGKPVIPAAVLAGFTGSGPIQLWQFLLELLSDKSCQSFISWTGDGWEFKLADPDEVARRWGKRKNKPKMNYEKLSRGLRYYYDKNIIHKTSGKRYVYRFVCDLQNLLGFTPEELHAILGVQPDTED
# Procedure, shortened: as §1
# SPDEF = biological target: T6, SPDEF (Homo sapiens, UniProt O95238 1-335)
# T6 sequence: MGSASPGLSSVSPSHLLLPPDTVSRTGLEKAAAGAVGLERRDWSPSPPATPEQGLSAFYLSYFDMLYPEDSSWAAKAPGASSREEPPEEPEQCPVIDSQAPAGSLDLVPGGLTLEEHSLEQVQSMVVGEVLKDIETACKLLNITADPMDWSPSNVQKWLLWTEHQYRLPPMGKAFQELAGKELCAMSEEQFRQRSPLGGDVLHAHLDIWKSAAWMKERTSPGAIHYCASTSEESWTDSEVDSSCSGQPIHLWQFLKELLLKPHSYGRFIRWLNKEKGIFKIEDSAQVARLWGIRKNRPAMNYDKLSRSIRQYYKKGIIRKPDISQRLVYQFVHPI
# Procedure, shortened: as §1
# ETV7 = biological target: T7, ETV7 (Homo sapiens, UniProt Q9Y603 1-341)
# T7 sequence: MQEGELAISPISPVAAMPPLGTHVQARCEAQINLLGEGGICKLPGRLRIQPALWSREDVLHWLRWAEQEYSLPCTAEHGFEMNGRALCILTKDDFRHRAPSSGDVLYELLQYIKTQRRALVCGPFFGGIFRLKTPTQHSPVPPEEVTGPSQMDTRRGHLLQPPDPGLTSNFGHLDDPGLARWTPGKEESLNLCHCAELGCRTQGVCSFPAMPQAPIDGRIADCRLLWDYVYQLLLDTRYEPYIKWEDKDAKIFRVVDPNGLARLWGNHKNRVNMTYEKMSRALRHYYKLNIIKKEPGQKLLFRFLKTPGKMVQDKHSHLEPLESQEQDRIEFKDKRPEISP
# Procedure, shortened: as §1
# ETV3 = biological target: T8, ETV3 (Homo sapiens, UniProt P41162-2 1-143)
# T8 sequence: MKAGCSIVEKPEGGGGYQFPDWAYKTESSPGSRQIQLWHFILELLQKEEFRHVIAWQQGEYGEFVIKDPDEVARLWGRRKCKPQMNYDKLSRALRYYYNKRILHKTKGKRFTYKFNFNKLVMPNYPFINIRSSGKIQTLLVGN
# Procedure, shortened: as §1
# ETV6 = ETV6 (Homo sapiens, UniProt P41212 1-452)
# ETV6, sequence (P41212 whole entry): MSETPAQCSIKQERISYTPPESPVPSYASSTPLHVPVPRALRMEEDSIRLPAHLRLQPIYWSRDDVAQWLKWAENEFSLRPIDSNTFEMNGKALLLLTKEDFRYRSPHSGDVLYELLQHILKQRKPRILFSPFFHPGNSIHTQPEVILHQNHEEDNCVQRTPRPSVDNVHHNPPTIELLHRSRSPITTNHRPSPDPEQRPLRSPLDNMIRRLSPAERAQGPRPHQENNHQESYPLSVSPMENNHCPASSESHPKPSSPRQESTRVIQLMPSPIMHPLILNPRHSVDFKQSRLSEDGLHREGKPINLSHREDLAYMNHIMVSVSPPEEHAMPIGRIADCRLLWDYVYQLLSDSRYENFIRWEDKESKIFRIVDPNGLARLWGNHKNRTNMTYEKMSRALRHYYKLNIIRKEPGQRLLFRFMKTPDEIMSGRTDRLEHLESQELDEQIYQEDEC
# Procedure, shortened: as §1
sequence,measurement,setting,value
GTGCAT,binding signal,ELK4,"1.08 fold enrichment (6-mer frequency, TF over GST control)"
same,binding signal,ELF3,"1.03 fold enrichment (6-mer frequency, TF over GST control)"
same,binding signal,ETV1,"1.05 fold enrichment (6-mer frequency, TF over GST control)"
same,binding signal,ERF,"1.18 fold enrichment (6-mer frequency, TF over GST control)"
same,binding signal,ETV3L,"1.04 fold enrichment (6-mer frequency, TF over GST control)"
same,binding signal,ETS2,"1.1 fold enrichment (6-mer frequency, TF over GST control)"
same,binding signal,SPDEF,"1.17 fold enrichment (6-mer frequency, TF over GST control)"
same,binding signal,ETV7,"1.12 fold enrichment (6-mer frequency, TF over GST control)"
same,binding signal,ETV3,"1 fold enrichment (6-mer frequency, TF over GST control)"
same,binding signal,ETV6,"1.14 fold enrichment (6-mer frequency, TF over GST control)"
